The list is not random: actives were taken first. Their share in the collection is about 7.5%.
ELG1 genotox: genotoxicity induction in ELG1-luciferase HEK293T cells. HEK293T ELG1-luciferase reporter, luminescence, 16 h. Potency, µM (titrated, usually from 46 µM), usual class: activators. 330,000 compounds, 1.3% hits. AID 504466; further: nearly all actives have a fitted effect of over 60% in size
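ELG1-luciferase HEK293T cells, 2,000/well; compound pinned in; 16 hr, 37 °C, 5% CO2; ONE-Glo, 30 min RT; luminescence on CCD imager.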
NPC1 promoter act: NPC1 promoter activation | Huh7 NPC1 promoter luciferase reporter, 24 h | AID 485313 | 320,000 compounds, 2.4% hits | Potency, µM (series often up to 9.22 µM), most hits filed as activators; further: nearly all actives have a fitted effect of over 60% in size
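Readout is luciferase luminescence, reflecting NPC1 promoter activation in stably transfected Huh7 cells after 24 h compound exposure at 37 °C in reduced-serum medium with 10% FBS.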
Luc counter: Kinase-Glo luciferase inhibition (counter-screen) | 200,000 compounds, 0.28% hits | AID 1379 | Potency, µM (doses to about 38.3 µM), actives largely listed as inhibitors | Kinase-Glo luciferase, ATP luminescence, 8 min; further: nearly all actives have a fitted effect of over 60% in size
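Luminescence was the read-out, taken after 8-minute incubation at ambient temperature. Luciferase turned over luciferin with 10 uM ATP in imidazole pH 7.2 buffer containing KCl, MgCl2, Tween 20 and BSA.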
SMN2 splice enh: enhancers of SMN2 splice variant expression; HEK293 SMN2-luciferase splicing reporter, luminescence, 30-36 h; Potency, µM (series often up to 46.1 µM), most hits filed as activators; 210,000 compounds, 2.8% hits; AID 1458; further: nearly all actives have a fitted effect of over 55% in size
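qHTS luciferase splicing reporter: luminescence rises when SMN2 exon 7 is included in transfected HEK293 cells. Compound exposure lasted 30-36 h at 37C, with 4.5 mM final sodium butyrate as control, followed by a ONE-Glo read.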
FLuc modulator: counter-screen for miR-21 project: firefly luciferase inhibitors or activators | AID 588342 | purified FLuc, Km substrates, luminescence inhibition | P08659 | Potency, µM (highest dose often 57.5 µM), hits mostly inhibitors | 360,000 compounds, 6.9% hits; further: nearly all actives have a fitted effect of over 55% in size
Target sequence (P08659 whole entry, looked up): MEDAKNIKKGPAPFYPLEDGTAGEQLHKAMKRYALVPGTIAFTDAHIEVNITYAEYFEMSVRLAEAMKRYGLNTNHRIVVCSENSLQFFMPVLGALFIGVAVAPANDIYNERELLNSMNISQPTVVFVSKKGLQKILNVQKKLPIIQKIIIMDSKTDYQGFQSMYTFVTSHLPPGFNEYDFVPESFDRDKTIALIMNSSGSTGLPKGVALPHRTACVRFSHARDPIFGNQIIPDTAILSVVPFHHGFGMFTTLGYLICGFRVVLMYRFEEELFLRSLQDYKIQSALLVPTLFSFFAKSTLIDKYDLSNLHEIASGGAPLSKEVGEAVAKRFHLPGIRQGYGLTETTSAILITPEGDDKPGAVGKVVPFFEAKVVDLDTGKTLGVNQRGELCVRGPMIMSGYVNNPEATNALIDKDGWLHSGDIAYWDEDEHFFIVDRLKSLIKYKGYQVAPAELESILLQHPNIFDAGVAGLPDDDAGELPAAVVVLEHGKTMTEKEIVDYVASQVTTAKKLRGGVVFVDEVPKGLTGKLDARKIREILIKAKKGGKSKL
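Purified P. pyralis luciferase, 10 nM final, with Km-level 10 uM D-luciferin and 10 uM ATP in 50 mM Tris acetate pH 7.5, 10 mM Mg acetate, 0.01% Tween-20, 0.05% BSA; 6-point qHTS titration about 60 µM downward; luminescence read.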
Rab9 prom act: Rab9 promoter activation; Huh7 Rab9 promoter-luciferase reporter, luminescence, 24 h; Potency, µM (titrated, usually from 9.22 µM), actives largely listed as activators; 320,000 compounds, 2.8% hits; AID 485297; further: nearly all actives have a fitted effect of over 60% in size
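Luciferase signal after 10 min detection reagent at ambient indicates Rab9 promoter upregulation; stably transfected Huh7 cells were treated 24 h with compound in DMSO at 37 °C, 5% CO2.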
A number is an active result; - = inactive; ? = inconclusive; . = not tested or not shown; [ ] = remark or other dose. The call rests on the fitted dose curve; in most records, active means well fitted curve in the direction sought with a large enough effect; inconclusive means small, poorly fitted or top-dose-only effect, or another doubt; inactive means no such curve, though single readings can be large; an effect the other way counts as inactive or inconclusive.

SMILES	ELG1 genotox	NPC1 promoter act	Luc counter	SMN2 splice enh	FLuc modulator	Rab9 prom act
O=C(COC(=O)c1ccccc1O)NNC(=O)c1ccc(Br)cc1	-	-	.	.	-	-
O=C(NC1CCCCCCC1)c1ccc(F)cc1	10µM	1.4µM	.	.	12µM	1.4µM
CSc1ccccc1OCc1cc(C(=O)NC(C)Cc2cccc(C)n2)no1 (stereo unspecified)	-	?	.	.	19µM	?
CC(=O)C(=Cc1cc(C)n(-c2ccccc2)c1C)C(C)=O	-	-	-	-	19µM	-
Cc1ccc(C)c(CN2C(=O)c3ccccc3S(=O)(=O)c3ccc(C(=O)N4CCN(c5ccccc5)CC4)cc32)c1	.	.	.	-	-	.
O=C(CC1Sc2ccccc2NC1=O)Nc1cccc(C(F)(F)F)c1 (stereo unspecified)	.	.	.	.	-	.
Cc1ccc(Nc2nc3ccccc3n3cnnc23)cc1C	-	1.1µM	.	.	?	?
CCCS(=O)(=O)NCc1cn2c(C)csc2n1	12µM	?	-	11µM	?	?
COc1ccc(-c2cc(=O)oc3cc(OCC(=O)N(C)C)ccc23)cc1	-	-	.	.	-	-
O=C(CSc1ncc(S(=O)(=O)c2ccccc2)c(=O)[nH]1)Nc1ccccc1Cl	-	-	.	.	-	-
COC(=O)c1cccc(NC(=O)c2ccco2)c1	-	-	-	?	-	-
CCOC(=O)c1cnc2c(-c3ccccc3)cnn2c1N	?	0.63µM	-	10µM	0.6µM	0.5µM
Cc1ccc(O)c(C=Nc2ccc3[nH]ncc3c2)c1	-	-	-	-	19µM	-
Cc1cc(N2CCN(C)CC2)nc2ccc(NC(=O)Nc3ccccc3Cl)cc12	.	.	.	.	1.7µM	.
CC(C)(C)C(=O)OCc1nc(-c2ccc(F)cc2)cs1	-	?	.	.	1.3µM	2.5µM
CCc1ccc(NC(=O)CSc2ncc(S(=O)(=O)c3cc(C)ccc3C)c(=O)[nH]2)cc1	.	.	.	-	9.5µM	.
O=c1[nH]c2ccccc2nc1/C=C/c1ccc(Cl)cc1	9.2µM	3.2µM	.	.	?	0.89µM
CCCCOC(=O)c1ccc(NC(=O)/C(C#N)=C/c2ccc(-c3ccccc3)o2)cc1	.	.	.	-	-	.
CCN(CC(=O)Nc1ccc(OC)cc1)CC(=O)Nc1ccc2c(c1)OCO2	-	-	.	.	-	-
CCOC(=O)N1CCc2c(sc(NCc3ccc(OC)c(OC)c3OC)c2C(=O)Nc2ccc(OC)cc2OC)C1	.	.	.	.	15.1µM	.
Cc1ccc(OCCSc2nc3ccc(NC(=O)c4ccco4)cc3s2)cc1	.	.	.	.	-	.
O=C(Oc1ccccc1C(=O)N1CCOCC1)c1ccc(Br)cc1	-	-	-	-	-	-
COc1ccccc1NS(=O)(=O)c1cccc(C(=O)N/N=C(\C)c2ccc3c(c2)OCCO3)c1	-	-	-	-	15.1µM	-
CCC(NS(=O)(=O)c1ccc2c(c1)Cc1cc(S(=O)(=O)NC(CC)C(=O)O)ccc1-2)C(=O)O (stereo unspecified)	-	-	.	.	-	-
Cc1cc(O)c(Sc2ncn[nH]2)cc1NS(=O)(=O)c1ccc(Cl)cc1	-	-	.	.	-	-
SMILES	ELG1 genotox	NPC1 promoter act	Luc counter	SMN2 splice enh	FLuc modulator	Rab9 prom act
S=C(Nc1ccc(Br)cc1)Nc1ccc2c(c1)OCCO2	?	?	.	.	12µM	?
CSc1nsc(SCC(=O)Nc2ccc(F)cc2)n1	-	-	.	.	-	-
O=C1CN(S(=O)(=O)c2ccc([N+](=O)[O-])cc2)CC(=O)N1	-	-	.	.	-	-
O=Cc1ccc(OCC(=O)N2CCc3ccccc32)c(Br)c1	?	-	.	.	7.6µM	-
COC(=O)Cc1ccc(NC(=O)c2ccc(NC(=O)c3ccco3)cc2)cc1	-	-	-	-	-	-
Cc1cc(C)n2nc(-c3ccc(Cl)cc3)cc2n1	15µM	4µM	.	.	3.8µM	3.5µM
CCOc1ccccc1NC(=O)Nc1cccc(C(C)=O)c1	-	-	-	-	24µM	-
COCCNc1nc(C)nc2c1nc(-c1ccccc1)n2CCN(C)C	.	.	-	-	.	.
CNC(=O)/C=C/c1cccc(C(F)(F)F)c1	-	-	-	-	-	-
Clc1ccccc1CSc1nnc(-c2ccncc2)o1	-	?	-	10µM	17µM	?
CC(C)CSc1nnc2c(n1)[nH]c1ccccc12	0.65µM	3.5µM	-	2.2µM	0.67µM	0.71µM
CCC(CC)C(=O)Nc1cc(-c2nc3cccnc3s2)ccc1C	.	.	.	.	12µM	.
CN(C(=O)c1ccc2c(c1)N(Cc1cccc(Cl)c1)C(=O)c1ccccc1S2(=O)=O)C1CCCCC1	.	.	.	.	-	.
COc1ccc(S(=O)(=O)Nc2ccc(N3CCOCC3)cc2)cc1	-	-	.	.	-	-
CCSc1nnc(Nc2ccc(C)cc2)s1	?	3.5µM	-	?	9.5µM	2.8µM
COc1ccc(C(=O)c2c(N)c(-c3nc(-c4ccccc4)cs3)c3ccccn23)cc1	.	.	.	-	-	.
CC(C(=O)N1CCN(C(=O)c2ccco2)CC1)n1sc2ccccc2c1=O (stereo unspecified)	-	-	.	.	-	-
CCOc1cc(/C=C2\COc3ccccc3C2=O)ccc1OCC(=O)N(C)C	-	-	.	.	-	-
CCCCOc1ccc(S(=O)(=O)NCc2csc(-c3ccc(OC)cc3)n2)cc1	.	.	.	-	-	.
CCOC(=O)c1sc(Nc2nc3cc4c(cc3s2)OCO4)cc1C	-	?	-	?	2.69µM	?
O=C(c1cc(-c2ccccc2)on1)N1CCCCCC1	2.31µM	1.41µM	.	.	9.53µM	3.55µM
CCOC(=O)C1CCN(C(=O)c2cc(S(=O)(=O)N3CCc4ccccc43)ccc2OC)CC1	-	-	.	.	-	-
COc1ccccc1C(=O)Nc1nc2ccccc2s1	?	2.24µM	.	.	0.107µM	?
O=C(N/N=C/C(Cl)=C\c1ccccc1)c1ccco1	?	2.51µM	.	.	4.78µM	2.51µM
Cc1c(CNCc2ccc(OC(C)C)cc2)c(C(=O)O)c(C)n1Cc1ccc(Cl)cc1	.	.	.	-	-	.
COc1ccc2c(C)cc(SCC(=O)c3ccc4c(c3)OCO4)nc2c1	-	-	-	-	?	-
O=C(Nc1cccc(Cl)c1)c1cnn2cccnc12	?	?	-	10µM	7.57µM	2µM
Cc1ccc([N+](=O)[O-])cc1NC(=O)c1ccc2c(c1)OCO2	-	-	-	-	-	-

Bioassay records from PubChem.
